aSyn 5UTR act = Activators via SNCA 5'UTR binding, MLPCN. alpha-synuclein 5'UTR reporter, activators screen. activity score, % (tested at 7.5 µM), hits read low. hit rate 7.1% among 300,000. AID 1814, 2009; in the data active means activity score below about -60%
* = called active by the depositor. A selection follows.

SMILES	aSyn 5UTR act
O=C(Nc1ccc2c(c1)OCCO2)c1cccs1	-76*
O=C1C(Cl)=C(Nc2ccc3cn[nH]c3c2)C(=O)c2ccccc21	100
O=C(Cc1cccs1)N/N=C/C=C/c1ccccc1	-70*
CCCCOC(=O)c1cc(-c2ccc(/C=N/n3cnnc3)o2)ccc1Cl	-74*
CCc1ccc(/C=N/N2CCN(c3ccccn3)CC2)cc1	-108*
Cn1c(N)c(-c2nc3cccnc3n2C)sc1=S	-95*
CCC(C)c1ccc(Nc2ncccc2C#N)cc1 (stereo not drawn)	-176*
COc1c(C(=O)Nc2ccc(Br)cn2)ccc2ccccc12	-167*
CC1CCN(C(=O)COC(=O)c2n[nH]c3ccccc23)CC1	-144*
COc1ccc(OCC(=O)C2CC2)c(C#N)c1	-78*
Cc1cc(NC(=O)c2cccs2)ncc1NC(=O)c1cccc(F)c1	-129*
[O-]/[N+](=C/c1cccnc1)c1ccc(Br)cc1	-95*
CCOc1ccc(/C(O)=C2/C(=O)C(=O)N(c3nc(C)c(C)s3)C2c2ccco2)cc1 (stereo not drawn)	-85*
Cc1cccc(NC(=O)c2cc(=O)c3ccccc3o2)n1	-132*
CC(C)(C)c1ccc(-c2nnc(N)o2)cc1	-154*
O=C(Nc1nc(-c2nc3ccccc3s2)cs1)c1ccco1	-161*
c1ccc(CCSc2ncnc3nc[nH]c23)cc1	-75*
Cc1ccc(C(=O)CSc2ncnc3ccccc23)o1	-121*
CCc1cccc(NC(=S)N2CCC(c3ccccc3)C2)c1 (stereo not drawn)	-88*
Cc1ccc(Nc2nc(N)nc(CSC(=S)N3CCOCC3)n2)c(C)c1	-93*
CC(=O)/C(=N/Nc1ccc(Br)cc1)N1CCCc2ccccc21	61
Cc1cccc(OCC(=O)Nc2cccc(O)c2)c1	-162*
COc1cccc(/C=N/N2CCN(c3ccccc3OC)CC2)c1	-93*
CCN(CC)c1ccc(O)c(C=Nc2ccc(C)c(C)c2)c1	-77*
O=C(Nc1ccccc1)Nc1ccc(Nc2ccccc2)cc1	-111*
SMILES	aSyn 5UTR act
O=[N+]([O-])/C(C(Cl)=C(Cl)Cl)=C(\Nc1ccc(F)cc1)n1cncn1	-102*
Cc1ccc(C)c(S(=O)(=O)NC(C)C(=O)Nc2ccc(-c3nc4ccccc4s3)cc2)c1 (stereo not drawn)	-108*
Cc1c(C(=O)Nc2ccccc2)cnn1-c1ccccc1	-68*
NC(=O)c1ccc(-n2nnnc2Oc2ccccc2C(=O)N2CCOCC2)cc1	-108*
COc1ccc(CCn2c(=N)c(C(=O)NCC3CCCO3)cc3c(=O)n4cccc(C)c4nc32)cc1 (stereo not drawn)	-116*
Cc1cccc(-n2c(SCC(=O)Nc3ncc(Cl)cc3Cl)nc3ccccc32)c1	58
CNc1sc(C(=O)c2ccccc2F)c(N)c1-c1nc2ccccc2s1	-84*
Cc1ccc(NC2CC(=O)N(Cc3ccccc3)C2=O)cc1 (stereo not drawn)	-66*
COc1ccc(-c2nc(C#N)c(NCCc3ccccc3)o2)cc1	-146*
Cc1cc(C(=O)N/N=C/c2ccc3c(c2)OCO3)c(C)o1	-105*
O=C1CSC(c2ccc(F)cc2)N1c1nc2ccccc2s1 (stereo not drawn)	-91*
Cc1cc(C)n(CC(=O)NC2CCCc3c2cnn3-c2ccc(C)c(C)c2)n1 (stereo not drawn)	-84*
S=C(NNC(=S)Nc1ccccc1)Nc1ccccc1	-145*
COc1ccc(NC(=O)c2sc3nc(C)cc(C)c3c2N)cc1	-172*
O=C(Nc1ccccc1)N(C1=NCCCCS1)c1cccc2ccccc12	-85*
C/C(=N\NC(=O)c1c[nH]c2ccccc12)c1ccc(C)s1	-186*
O=C(c1ccc(S(=O)(=O)c2ccccc2Cl)c([N+](=O)[O-])c1)N1CCCCCC1	-98*
CCc1ccc(NC(=O)C(=O)c2cn(CC(=O)N3CCCCC3)c3ccccc23)cc1	-70*
C=CCNS(=O)(=O)c1nc(C)c(Cl)c(C)c1C#N	-110*
CC(C)C(=O)Nc1cccc(-c2cnc3ccccc3n2)c1	-115*
CNC(=O)c1ccc(NC(=O)/C=C/c2cccc(F)c2)cc1	-98*
COc1ccc(NC(=O)/C(C#N)=C\c2ccc(N3CCOCC3)o2)cc1	-95*
COc1ccc(-c2cc(=Nc3c(C)n(C)n(-c4ccccc4)c3=O)c3ccccc3o2)cc1	-270*
O=[N+]([O-])c1ccc(/C=C/c2ccc3cccc([N+](=O)[O-])c3n2)cc1	-92*
CCN(CC)c1ccc(/C=N/n2nnnc2N)c(O)c1	-89*
SMILES	aSyn 5UTR act
O=C(O)c1ccc(-c2nc(-c3ccccc3)cs2)cc1	-140*
COCC(=O)Nc1c(C(=O)Nc2ccccc2OC)oc2ccccc12	-147*
Clc1ccc2nc3c4ccccc4cnn3c2c1	-160*
Cc1cc(NC(=O)CCSc2ccccc2)ccc1Br	-62*
CC(C)(C)c1ccc(-c2noc(CCC(=O)NCC3CCCO3)n2)cc1 (stereo not drawn)	104
COCCn1c(C)cc(C(=O)COC(=O)c2ccc(Br)o2)c1C	-100*
Cc1ccc(-c2cc(N)n(-c3ccc(F)cc3)n2)cc1	-147*
Nc1n[nH]c(N)c1N=Nc1cccc(C(F)(F)F)c1	-65*
O=S(=O)(c1ccc(-c2nc3ccccc3s2)cc1)N1CCCC1	-118*
O=C(Nc1ccccc1F)Oc1cccc(OC(=O)Nc2ccccc2F)c1	-108*
COC(=O)c1ccc(COC(=O)CCC(=O)c2cccs2)cc1	-84*
CC(C)c1ccc(N(C(=O)c2ccco2)C(C(=O)NC2CCCC2)c2ccncc2)cc1 (stereo not drawn)	-150*
CC(=O)c1ccc(N2CCN(C(=O)c3ccco3)CC2)c(F)c1	-98*
COc1cccc(C(=O)CSc2nccn2C)c1	-84*
COc1ccc2c(c1)CCc1c(C(=O)N3CCCCCC3)noc1-2	-64*
Cc1ccc(NC(CC(=O)c2ccccc2)C(=O)O)cc1Cl (stereo not drawn)	-125*
CN(C)S(=O)(=O)Oc1cccc(C(=O)Nc2ccc([N+](=O)[O-])cc2)c1	-168*
COc1ccc(OCc2cc(C(=O)NCc3cccc(C)n3)no2)c(Cl)c1	-65*
Cc1ccc2nc(-c3ccccn3)c(NC3CCCC3)n2c1	-165*
CCC(C)c1ccc(OCC(=O)Nc2ccc(Cl)cn2)cc1 (stereo not drawn)	-72*
COc1ccc(C2CC(c3ccc(C)o3)=NN2C(C)=O)cc1 (stereo not drawn)	-128*
O=[N+]([O-])c1cccc(/C=N/Nc2nccnc2Cl)c1	-147*
O=c1[nH]c(Nc2ccc(F)cc2)cc2ccccc12	-75*
CCN(CC)S(=O)(=O)c1ccc(N2CCc3ccccc3C2)nc1	-78*
Cn1c(CN2CCCCC2)nc2cc(NC(=O)c3ccccc3)ccc21	-73*
SMILES	aSyn 5UTR act
Cc1ccc(C(=O)Nc2ccc3c(c2)OCCO3)cc1	89
CCCNS(=O)(=O)c1cccc(C(=O)OCc2cc(=O)oc3cc(OC)ccc23)c1	-97*
Cc1cc(C)c(C#N)c(SCC(=O)Nc2nonc2N)n1	-87*
COc1ccc(/C=C/C(=O)c2ccc[nH]2)c(OC)c1OC	-194*
CC(C)(C)NC(=O)COC(=O)c1ccccc1Nc1ccc(SC(F)F)cc1	-145*
O=[N+]([O-])c1cc(S(=O)(=O)/N=C(/c2ccccc2)N2CCOCC2)ccc1Cl	-83*
COc1ccc(NC(=O)NCCC2=CCCCC2)cc1	-131*
COc1ccc(C2Nc3ccccc3C(=O)N2c2ccc(C)cc2)cc1Cn1nc(C)c([N+](=O)[O-])c1C (stereo not drawn)	-105*
O=C(Nc1nc(-c2cccs2)cs1)c1ccc(Cl)s1	-146*
O=[N+]([O-])c1ccccc1NCCOc1ccccc1	-227*
COc1ncccc1-c1nnn(-c2ccc(Cl)nc2)n1	-74*
CC(Oc1c(Cl)cccc1Cl)C1=NCCN1 (stereo not drawn)	-80*
Cn1c(=O)c(/C=C/c2ccccc2)nc2ccccc21	-291*
Cc1cc(C)c2c(CN3CCC(C)CC3)cc(=O)oc2c1	-157*

Screens as filed in PubChem BioAssay.
